# Measurements as given in the supplement of paper PMC12350171.
# Counter-ions that a name gives are not always drawn.
# Test system: Shigella flexneri
# Assay: growth AUC normalised to DMSO control (fraction of control); higher = less growth inhibition, active = hit call of the paper
# Conditions: 20 µM;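 active = AUC significantly below DMSO controls by Student t-fit with adjusted P under 0.01; inactive = not significantly reduced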
# Summary of the method: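 After two anaerobic passages, pathogens were added at a starting OD578 of 0.01 to pre-reduced mGAM plates holding compound at 20 μM with 1% DMSO; hemin and NAD were supplemented for Haemophilus parainfluenzae. Sealed with breathable membranes, plates were read at OD578 hourly for 24 h, in three biological replicates. The trapezoidal rule, applied up to the exponential-to-stationary transition, gave the growth-curve AUC, which was normalised to DMSO controls on the same plate.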
row,SMILES,growth AUC normalised to DMSO control
1,Cc1ccc(-c2cc(C(F)(F)F)nn2-c2ccc(S(N)(=O)=O)cc2)cc1 [Celecoxib],1.02 (inactive)
2,CCCN(CCC)C(=O)C(CCC(=O)O)NC(=O)c1ccccc1 (configuration not stated) [Proglumide],1.04 (inactive)
3,Clc1ccc(C(c2ccccc2Cl)C(Cl)Cl)cc1 (configuration not stated) [Mitotane],0.999 (inactive)
4,CCc1c(C)[nH]c2c1C(=O)C(CN1CCOCC1)CC2 (configuration not stated) [Molindone hydrochloride],1.02 (inactive)
5,OC(CCN1CCCCC1)(c1ccccc1)C1CC2C=CC1C2 (configuration not stated) [Biperiden hydrochloride],0.967 (inactive)
6,CC(COc1ccccc1)N(CCCl)Cc1ccccc1 (configuration not stated) [Phenoxybenzamine hydrochloride],1.01 (inactive)
7,Nc1ccc(/N=N/c2ccccc2)c(N)n1 [Phenazopyridine hydrochloride],0.922 (inactive)
8,N=C(N)NS(=O)(=O)c1ccc(N)cc1 [Sulfaguanidine],0.98 (inactive)
9,COc1ccc(/C=C/C(=O)Nc2ccccc2C(=O)O)cc1OC [Tranilast],0.973 (inactive)
10,C=C1/C(=C\C=C2/CCC[C@]3(C)[C@@H]([C@H](C)/C=C/[C@@H](O)C4CC4)CC[C@@H]23)C[C@@H](O)C[C@@H]1O [Calcipotriene],0.931 (inactive)
11,C[N+](C)(CCOc1ccccc1)Cc1ccccc1.O=C([O-])c1cc2ccccc2cc1O [Bephenium hydroxynaphthoate],1.04 (inactive)
12,COc1c(N2C[C@@H]3CCCN[C@@H]3C2)c(F)cc2c(=O)c(C(=O)O)cn(C3CC3)c12 [Moxifloxacin],0.0275 (active)
